Rows were chosen to be rich in hits. Some 10% of all compounds tested hit in one or more screens of this group.
G9a block = blocks human histone lysine methyltransferase G9a. Q96KQ7. Potency, µM (doses to about 102 µM), usual class: inhibitors. 350,000 tested, 8.8% active. G9a H3K9 monomethylation, AlphaScreen, 2 h; also: nearly all actives have a fitted effect of over 75% in size
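Chemiluminescent proximity detection of H3K9 monomethylation, read after 10 min bead incubation in the dark. Reaction: 20 nM G9a, 500 nM biotin-H3K9 peptide, 20 uM SAM cofactor, 2 h, room temperature, following 15 min enzyme-compound preincubation.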
HP1b binding inh = blocks HP1-beta chromodomain binding to methylated histone tails; AlphaScreen HP1-beta / biotin-H3K9me3 peptide binding; 390,000 tested, 0.56% active; Potency, µM (titrated, usually from 114 µM), usual class: inhibitors; P83916; also: nearly all actives have a fitted effect of over 70% in size
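Compound inhibition of the preformed complex between 50 nM HP1-beta and 50 nM biotinylated H3K9me3 peptide was read by AlphaScreen. Buffer was PBS pH 7.4 with 0.01% Tween-20. Incubations ran 30 min at room temperature, with 10 ug/mL donor/acceptor beads.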
BAZ2B inh = inhibitors of human BAZ2B bromodomain | Potency, µM (series often up to 114 µM), actives largely listed as inhibitors | AlphaScreen BAZ2B-H3K14Ac peptide displacement | AID 504333 | 360,000 tested, 4.4% active; also: nearly all actives have a fitted effect of over 60% in size
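Protein-peptide AlphaScreen: BAZ2B 50 nM, b-H3K14Ac 50 nM, 1x PBS pH 7.4 + 0.01% Tween-20. Preincubation 30 min RT; cpd 30 min RT (top 110 uM); beads 20 min RT, light-protected.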
GLS inh = glutaminase GLS (human) inhibition; 410,000 tested, 0.21% active; GLS enzymatic activity, qHTS titration; AID 624170; O94925; Potency, µM (top dose mostly 45.5 µM), hits mostly inhibitors
Target sequence (O94925 whole entry, looked up): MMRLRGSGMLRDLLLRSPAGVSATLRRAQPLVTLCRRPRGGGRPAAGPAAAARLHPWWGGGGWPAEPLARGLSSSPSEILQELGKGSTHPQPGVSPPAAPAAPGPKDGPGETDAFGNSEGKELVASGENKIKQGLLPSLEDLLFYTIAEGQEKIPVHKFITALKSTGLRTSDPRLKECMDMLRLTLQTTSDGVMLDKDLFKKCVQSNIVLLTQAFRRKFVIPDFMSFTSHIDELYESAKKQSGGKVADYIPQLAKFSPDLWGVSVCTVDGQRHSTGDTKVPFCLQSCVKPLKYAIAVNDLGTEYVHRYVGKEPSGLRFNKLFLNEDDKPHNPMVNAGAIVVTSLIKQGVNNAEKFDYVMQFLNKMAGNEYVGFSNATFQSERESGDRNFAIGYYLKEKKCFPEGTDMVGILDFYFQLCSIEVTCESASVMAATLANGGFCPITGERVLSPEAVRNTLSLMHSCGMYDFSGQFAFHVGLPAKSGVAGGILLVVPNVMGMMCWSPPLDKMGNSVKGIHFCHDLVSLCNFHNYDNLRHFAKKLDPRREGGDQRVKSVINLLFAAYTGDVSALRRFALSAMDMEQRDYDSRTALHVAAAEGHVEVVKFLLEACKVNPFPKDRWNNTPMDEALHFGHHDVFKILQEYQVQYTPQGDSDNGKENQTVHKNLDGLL
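Enzyme dispensed in phosphate buffer (45 mM, pH 8.2, 0.02% Tween-20), compounds pinned in, then 1 mM L-glutamine solution and the glutamate oxidase–HRP–Amplex Red mix added; fluorescence read immediately and again after 30 min at room temperature.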
JMJD2A Tudor = blocks the human JMJD2A Tudor domain | O75164 | AlphaScreen JMJD2A-Tudor / H3K4me3 peptide binding | Potency, µM (series often up to 114 µM), usual class: inhibitors | 390,000 tested, 4.4% active | AID 504339; also: nearly all actives have a fitted effect of over 50% in size
L3MBTL1 block = inhibitors of human L3MBTL1 | Q9Y468 | AlphaScreen L3MBTL1–H3K9me1 peptide binding | Potency, µM (titrated, usually from 57.1 µM), usual class: inhibitors | 230,000 tested, 0.66% active | AID 485360; also: nearly all actives have a fitted effect of over 60% in size
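L3MBTL1 (50 nM) pre-complexed 30 min with biotinylated H3(1-15)K9me1 peptide (75 nM), then compounds added for 30 min at room temperature; AlphaScreen streptavidin donor/nickel chelate acceptor beads (10 ug/mL final) read after 30 min dark incubation.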
Numbers stand for hits; [ ] = another dose, or the depositor's remark. Calls follow the shape of the dose curve; as a rule, active = well fitted curve in the direction sought with a large enough effect; inconclusive = small, poorly fitted or top-dose-only effect, or another doubt; inactive = no such curve, though single readings can be large; an effect the other way counts as inactive or inconclusive.

Screening CCN(CC)c1ccc(C(=O)N/N=C(\C)c2cccnc2)cc1 returned G9a block inactive, HP1b binding inh inactive, BAZ2B inh inactive, GLS inh inactive, JMJD2A Tudor inactive and L3MBTL1 block inactive.
O=C(c1nc2n(n1)C(c1ccc(Cl)cc1)C=C(c1ccccc1)N2)N1CCOCC1 (stereo not given) was read as G9a block 3.55µM, HP1b binding inh inactive, BAZ2B inh inactive, GLS inh inactive, JMJD2A Tudor inactive and L3MBTL1 block inactive.
For O=C(COc1ccc(Cl)cc1)NCCc1csc(-c2ccc(C(F)(F)F)cc2)n1 the results were G9a block inactive, HP1b binding inh inactive, BAZ2B inh inactive, GLS inh inactive and JMJD2A Tudor inactive.
Cc1ccc(N2CCN(C(=O)c3c(C)oc4ncnc(N5CCCCC5)c34)CC2)c(C)c1 was read as G9a block inactive, HP1b binding inh inactive, BAZ2B inh inconclusive, GLS inh inactive and JMJD2A Tudor inactive.
Screening OCC1OC(Oc2cccc3ccccc23)C(O)C(O)C1O (stereo not given) returned G9a block inactive, HP1b binding inh inactive, BAZ2B inh inactive, GLS inh inactive and JMJD2A Tudor inactive.
For O=C(NCSc1ccncn1)c1ccccc1 the results were G9a block inconclusive, HP1b binding inh inactive, BAZ2B inh inconclusive, GLS inh inactive, JMJD2A Tudor 20µM and L3MBTL1 block inactive.
Screening Cc1cc(Br)ccc1OCC(=O)N1CCCCCC1 returned G9a block inactive, HP1b binding inh inactive, BAZ2B inh inactive, GLS inh inconclusive and JMJD2A Tudor inactive.
Screening CC(C)(C)c1ccc(C(=O)N2CC(=O)Nc3ccc(F)cc3C2c2ccc(F)cc2)cc1 (stereo not given) returned G9a block inactive, HP1b binding inh inactive, BAZ2B inh inactive, GLS inh inactive and JMJD2A Tudor inactive.
For Cc1ccc(CSc2nc3cccnc3n2Cc2ccc(C(=O)NC3CCCCC3)cc2)cc1 the results were G9a block inactive, HP1b binding inh inactive, BAZ2B inh inactive, GLS inh inactive and JMJD2A Tudor inactive.
`CC1CC(Nc2cccc(O)c2)=CC(=O)O1` (stereo not given) gave G9a block inactive[2.33 µM], HP1b binding inh inactive, BAZ2B inh inactive, GLS inh inactive and JMJD2A Tudor inactive.
Cc1ccsc1/C=N/Nc1cccc(C(=O)O)c1 was read as G9a block 44.7µM, HP1b binding inh inactive, BAZ2B inh inactive, GLS inh inactive and JMJD2A Tudor inactive.
Screening COC(=O)c1c(C)c2c(C)cc3ccccn3c-2c1C(=O)OC returned G9a block inconclusive, HP1b binding inh inconclusive, BAZ2B inh inconclusive, GLS inh inactive and JMJD2A Tudor inconclusive.
For COC(=O)C1=C(C)N(Cc2ccc(OC)cc2)C(=O)C1 the results were G9a block inactive, HP1b binding inh inactive, BAZ2B inh inactive, GLS inh inactive, JMJD2A Tudor inactive and L3MBTL1 block inactive.
`COc1ccccc1C(=O)N/C(=C/c1cccc([N+](=O)[O-])c1)C(=O)Nc1cccc(C(=O)O)c1` gave G9a block inactive, HP1b binding inh inactive, BAZ2B inh inactive, GLS inh inactive and JMJD2A Tudor 13µM.
COc1ccc(N2C(=O)CC(NCC#N)C2=O)cc1 (stereo not given) was read as G9a block 28µM, HP1b binding inh inactive, BAZ2B inh inactive, GLS inh inactive, JMJD2A Tudor inactive and L3MBTL1 block inactive.
`Cc1noc(C)c1C(=O)N1CCC2(CCCN(C(=O)Nc3cccc(F)c3)C2)CC1` gave G9a block inactive[12.7 µM].
For O=C(CCn1c(=O)oc2ccccc21)Nc1ccccc1 the results were G9a block 35µM, HP1b binding inh inactive, BAZ2B inh inactive, GLS inh inactive, JMJD2A Tudor inactive and L3MBTL1 block inactive.

Compound activity: PubChem BioAssay, National Center for Advancing Translational Sciences (NCATS)
